Measurements: PubChem BioAssay (EPA / NIEHS)
Values joined by “and” are separate entries in the source; they are usually repeats but may differ in a detail not shown here. Equal values may be shown once. Records with an inconclusive call do not appear. Some compounds were tested as several samples or in several runs, with calls that do not always agree. Active and inactive are the calls of the source. Rule for the calls: active = hit-call score of the fitted dose curve at least 0.9, where 1 is the maximum; inconclusive = response in the unintended direction; inactive = score below 0.9.

What follows are molecules tested against PGR (gene 5241) (UniProt P06401) (assay: NVS_NR_hPR: NovaScreen (NVS) Nuclear Receptor Binding Assay for human Progestron Receptor (PR) (AID 2283360);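 note: active means loss of bound radioligand signal versus DMSO baseline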).
In short: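 Competitive displacement of a labelled radioligand from T47D-derived receptor protein is measured in a cell-free format. Initial testing uses 25 uM in duplicate, with positive and negative controls on every plate.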

Chain of PGR (gene 5241) (P06401 whole entry, looked up): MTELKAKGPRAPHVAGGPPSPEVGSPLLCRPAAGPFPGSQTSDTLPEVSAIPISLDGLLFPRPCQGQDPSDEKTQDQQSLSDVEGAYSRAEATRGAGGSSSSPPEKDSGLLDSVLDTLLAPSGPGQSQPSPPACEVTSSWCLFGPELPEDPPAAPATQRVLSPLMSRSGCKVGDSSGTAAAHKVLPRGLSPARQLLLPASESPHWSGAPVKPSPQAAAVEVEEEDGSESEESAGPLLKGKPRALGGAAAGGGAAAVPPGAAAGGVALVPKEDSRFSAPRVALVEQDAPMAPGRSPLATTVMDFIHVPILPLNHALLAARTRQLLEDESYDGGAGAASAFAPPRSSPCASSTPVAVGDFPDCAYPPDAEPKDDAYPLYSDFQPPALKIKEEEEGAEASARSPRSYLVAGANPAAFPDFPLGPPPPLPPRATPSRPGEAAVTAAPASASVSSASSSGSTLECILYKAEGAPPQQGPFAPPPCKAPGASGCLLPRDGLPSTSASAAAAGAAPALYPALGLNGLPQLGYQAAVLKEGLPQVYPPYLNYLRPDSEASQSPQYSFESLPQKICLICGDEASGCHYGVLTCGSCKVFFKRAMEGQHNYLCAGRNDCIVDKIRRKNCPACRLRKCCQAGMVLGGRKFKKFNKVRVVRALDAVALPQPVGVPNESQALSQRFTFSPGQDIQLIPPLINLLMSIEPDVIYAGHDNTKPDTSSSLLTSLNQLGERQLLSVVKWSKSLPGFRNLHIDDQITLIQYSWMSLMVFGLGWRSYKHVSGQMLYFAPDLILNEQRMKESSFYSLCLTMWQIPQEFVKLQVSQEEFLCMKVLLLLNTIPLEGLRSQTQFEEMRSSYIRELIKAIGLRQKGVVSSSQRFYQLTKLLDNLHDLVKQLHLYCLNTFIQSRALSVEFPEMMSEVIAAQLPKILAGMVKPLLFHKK

Row | Structure (SMILES) | AC50 | outcome
1 | CCCCCCCCCCCCc1ccccc1S(=O)(=O)O | 15100 nM (active) | 
2 | CCC(=C(c1ccc(O)cc1)c1ccc(OCCN(C)C)cc1)c1ccccc1 | 852 nM (active) | 
3 | c1ccc2c(c1)Cc1ccccc1-2 |  | inactive
4 | NC(=O)N(O)[C@@H]1C=C[C@H](Oc2cccc(Oc3ccc(F)cc3)c2)C1 |  | inactive

What follows are molecules tested against human Thyroid Receptor Alpha (TRa), THRA (gene 7067) (UniProt P10827) (assay: NVS_NR_hTRa_Antagonist: NovaScreen (NVS) Nuclear Receptor Binding Assay for human Thyroid Receptor Alpha Antagonism (TRa) (AID 2283362);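 note: activity is loss of signal relative to DMSO baseline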).
In short: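 Cell-free binding assay on extracted receptor protein, read 1 h after chemical dosing by AlphaLISA chemiluminescence; loss of signal relative to DMSO baseline marks antagonism. Primary screen ran in duplicate at 25 uM, with concentration series for actives.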

Chain of human Thyroid Receptor Alpha (TRa), THRA (gene 7067) (P10827 whole entry, looked up): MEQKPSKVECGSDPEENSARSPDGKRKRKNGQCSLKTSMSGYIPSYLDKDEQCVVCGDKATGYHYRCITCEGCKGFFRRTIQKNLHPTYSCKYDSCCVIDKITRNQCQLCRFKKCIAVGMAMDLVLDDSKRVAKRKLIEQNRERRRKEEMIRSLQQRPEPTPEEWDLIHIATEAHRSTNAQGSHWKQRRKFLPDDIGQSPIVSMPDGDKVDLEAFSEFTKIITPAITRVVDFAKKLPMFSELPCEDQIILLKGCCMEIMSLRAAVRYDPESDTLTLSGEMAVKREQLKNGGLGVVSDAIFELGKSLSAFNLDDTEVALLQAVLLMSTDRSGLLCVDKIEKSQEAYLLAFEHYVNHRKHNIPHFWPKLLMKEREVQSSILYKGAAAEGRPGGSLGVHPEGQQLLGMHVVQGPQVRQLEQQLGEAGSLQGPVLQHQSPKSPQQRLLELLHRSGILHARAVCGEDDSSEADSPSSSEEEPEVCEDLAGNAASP

Row | Structure (SMILES) | outcome | AC50
5 | CCCCCCCCCCCCc1ccccc1S(=O)(=O)O | inactive | 
6 | CCC(=C(c1ccc(O)cc1)c1ccc(OCCN(C)C)cc1)c1ccccc1 | inactive | 
7 | C#C[C@]1(O)CC[C@H]2[C@@H]3CCC4=CC(=O)CC[C@@H]4[C@H]3CC[C@@]21C | inactive | 
8 | CC#C[C@]1(O)CC[C@H]2[C@@H]3CCC4=CC(=O)CCC4=C3[C@@H](c3ccc(N(C)C)cc3)C[C@@]21C | inactive | 29900 nM (active)

Each molecule was assayed against Glucocorticoid receptor (Homo sapiens) (UniProt P04150) (assay: NVS_NR_hGR: NovaScreen (NVS) Nuclear Receptor Binding Assay for human Glucocorticoid Receptor (GR) (AID 2283363);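 for AC50: activity is loss of specific radioligand binding signal relative to DMSO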).
In short: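 Cell-free radioligand displacement assay on extracted human GR, read 16 h after dosing by filter-based scintillation counting. Screened in duplicate at 25 uM, then concentration series for actives; loss of signal versus DMSO baseline.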

Chain of Glucocorticoid receptor (Homo sapiens) (P04150 whole entry, looked up): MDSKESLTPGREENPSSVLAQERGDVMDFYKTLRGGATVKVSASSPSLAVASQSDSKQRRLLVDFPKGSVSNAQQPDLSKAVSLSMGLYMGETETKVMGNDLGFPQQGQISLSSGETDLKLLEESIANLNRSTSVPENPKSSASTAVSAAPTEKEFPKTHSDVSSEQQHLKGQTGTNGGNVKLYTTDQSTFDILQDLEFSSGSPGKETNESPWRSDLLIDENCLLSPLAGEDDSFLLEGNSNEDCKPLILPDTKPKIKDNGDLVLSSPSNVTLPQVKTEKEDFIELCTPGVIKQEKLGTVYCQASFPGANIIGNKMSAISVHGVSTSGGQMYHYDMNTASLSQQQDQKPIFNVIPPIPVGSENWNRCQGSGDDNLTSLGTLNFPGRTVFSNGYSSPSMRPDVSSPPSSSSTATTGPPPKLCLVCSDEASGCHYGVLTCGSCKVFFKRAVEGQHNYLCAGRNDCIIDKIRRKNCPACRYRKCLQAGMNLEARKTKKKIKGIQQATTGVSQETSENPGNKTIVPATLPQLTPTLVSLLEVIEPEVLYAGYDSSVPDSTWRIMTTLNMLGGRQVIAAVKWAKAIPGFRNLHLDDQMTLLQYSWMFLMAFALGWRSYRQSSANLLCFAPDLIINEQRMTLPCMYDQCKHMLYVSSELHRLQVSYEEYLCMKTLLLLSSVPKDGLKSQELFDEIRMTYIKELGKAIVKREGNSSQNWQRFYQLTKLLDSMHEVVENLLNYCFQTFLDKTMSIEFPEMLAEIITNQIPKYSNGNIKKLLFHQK

Row | Structure (SMILES) | outcome | AC50
9 | C[C@@H]1C[C@H]2[C@@H]3CCC4=CC(=O)C=C[C@]4(C)[C@@]3(F)[C@@H](O)C[C@]2(C)[C@@]1(O)C(=O)COP(=O)(O)O | inactive | 
10 | CCCCCCCCCCCCc1ccccc1S(=O)(=O)O |  | 2.47 µM (active)
11 | CC#C[C@]1(O)CC[C@H]2[C@@H]3CCC4=CC(=O)CCC4=C3[C@@H](c3ccc(N(C)C)cc3)C[C@@]21C | inactive | 
12 | O=C(O)Cc1cc(I)c(Oc2cc(I)c(O)c(I)c2)c(I)c1 |  | 5.56 µM (active) and 109 nM (active)

The molecules below were run against Nuclear receptor subfamily 1 group I member 2 (Homo sapiens) (UniProt O75469) (assay: NVS_NR_hPXR: NovaScreen (NVS) Nuclear Receptor Binding Assay for human Pregnane X Receptor (PXR) (AID 2283365);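 note: a drop in FRET signal versus DMSO baseline means the compound binds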).
In short: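 Cell-free binding assay with extracted human PXR protein, read by TR-FRET 2 h after dosing; loss of signal relative to DMSO baseline indicates binding. Primary screen at 25 uM in duplicate, actives retested in concentration series.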

Chain of Nuclear receptor subfamily 1 group I member 2 (Homo sapiens) (O75469 whole entry, looked up): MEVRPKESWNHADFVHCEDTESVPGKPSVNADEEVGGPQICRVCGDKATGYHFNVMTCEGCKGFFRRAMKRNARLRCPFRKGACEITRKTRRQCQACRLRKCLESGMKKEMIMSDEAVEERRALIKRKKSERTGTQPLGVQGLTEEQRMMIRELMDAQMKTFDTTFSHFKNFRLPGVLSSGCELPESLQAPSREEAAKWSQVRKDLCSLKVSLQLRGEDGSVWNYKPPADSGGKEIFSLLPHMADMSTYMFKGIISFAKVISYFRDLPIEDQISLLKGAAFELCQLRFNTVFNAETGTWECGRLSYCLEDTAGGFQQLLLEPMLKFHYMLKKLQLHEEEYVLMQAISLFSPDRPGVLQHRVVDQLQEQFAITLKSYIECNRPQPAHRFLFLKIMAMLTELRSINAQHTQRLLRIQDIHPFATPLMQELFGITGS

Row | Structure (SMILES) | AC50 | outcome
13 | CCC(=C(c1ccc(O)cc1)c1ccc(OCCN(C)C)cc1)c1ccccc1 | 1850 nM (active) | inactive
14 | C#C[C@]1(O)CC[C@H]2[C@@H]3CCC4=CC(=O)CC[C@@H]4[C@H]3CC[C@@]21C |  | inactive
15 | CC#C[C@]1(O)CC[C@H]2[C@@H]3CCC4=CC(=O)CCC4=C3[C@@H](c3ccc(N(C)C)cc3)C[C@@]21C |  | inactive
